Assay outcomes (PubChem BioAssay)
BH1578 lux ind = inducers of Vibrio cholerae quorum light production without autoinducers, primary screen, BH1578 luxS cqsA deficient, single point; V. cholerae BH1578 lux reporter, luminescence, 6 h; 0.16% of 350,000 active; activation, % at 18.7 µM; AID 588436, 2011; in the data active = activation mostly above about 9.7%, no sharp cut-off
CCHF vOTU inh-1 = CCHFV vOTU protease inhibitors, primary screen, biochemical, Pep-AMC substrate, fluorescence; inhibition, % at 11.5 µM; AID 651958, 2012; Crimean-Congo hemorrhagic fever virus L polyprotein viral ovarian tumor (vOTU) protease …; 0.55% of 370,000 active
FBA Mtb inh = Mtb FBA enzyme inhibitors, primary screen, biochemical, fluorescence, strain H37Rv; AID 588726, 2011; inhibition, % at 1 µM; Fructose-bisphosphate aldolase (Mycobacterium tuberculosis (strain ATCC 25618 / H37Rv)), …; 2.3% of 360,000 active; purified M. tuberculosis FBA, fluorescence read-out; in the data active = inhibition above about 27%
Target sequence (P9WQA3 whole entry, looked up): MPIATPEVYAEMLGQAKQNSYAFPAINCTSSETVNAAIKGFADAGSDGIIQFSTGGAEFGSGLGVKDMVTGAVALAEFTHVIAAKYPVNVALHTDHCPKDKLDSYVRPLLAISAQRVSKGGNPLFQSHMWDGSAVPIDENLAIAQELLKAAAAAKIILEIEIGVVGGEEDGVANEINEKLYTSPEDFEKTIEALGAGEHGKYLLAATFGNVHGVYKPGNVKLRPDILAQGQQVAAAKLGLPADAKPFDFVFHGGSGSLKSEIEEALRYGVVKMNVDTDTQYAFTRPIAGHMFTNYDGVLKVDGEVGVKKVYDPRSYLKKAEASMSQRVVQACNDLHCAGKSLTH
GDH-TPI inh = GDH-TPI coupling enzyme inhibitors, primary screen, artefact control for M. tuberculosis FBA inhibitor project, biochemical, absorbance, full deck | GDH-TPI coupled enzyme counterscreen, NADH absorbance | 1.2% of 360,000 active | inhibition, % at 4.8 µM
CCHF vOTU inh-2 = CCHFV vOTU protease inhibitors, confirmation, biochemical, Pep-AMC substrate, fluorescence; inhibition, % at 11.5 µM; shares compounds with CCHF vOTU inh-1; Recombinant CCHFV vOTU; 17% of 1,900 active
Of the large screens only hits and unclear results are named; the others gave an inactive call (follow-up assays come after a bar, where shown). The list is not random: actives were taken first. Their share in the collection is about 3.9%. Rule as the data show it, unless noted: active = inhibition above about 30%; inactive = the rest.

COc1cc(C2Nc3cc(Cl)c(S(N)(=O)=O)cc3S(=O)(=O)N2)cc(OC)c1OC (stereo not given)	none
CCOc1ccc(OCCOCCN2CCOCC2)cc1	none
CCOc1ccc(N(C(=O)c2snc(C(N)=O)c2N)C(C(=O)NC2CCCC2)c2ccncc2)cc1 (stereo not given)	none
CN(C)C(CNC(=O)c1ccc(NS(=O)(=O)c2ccc3[nH]c(=O)[nH]c3c2)cc1)c1ccccc1 (stereo not given)	CCHF vOTU inh-1 31.4 | CCHF vOTU inh-2 inactive
CN(C)c1ccc(/C=C/c2nc3ccccc3c(=O)n2CCO)cc1	CCHF vOTU inh-1 29.6 | CCHF vOTU inh-2 inactive
Cc1ccc(NC(=O)CCN2CCC(Cc3ccccc3)CC2)cc1	none
O=C(CSc1nc2nn(-c3ccccc3)c(=O)c-2c2n1CCCCC2)Nc1ccc(OC(F)F)cc1	none
Cc1ccccc1Sc1ncccc1[N+](=O)[O-]	none
COc1ccc(CNS(=O)(=O)CCNC(=O)c2ccc(OC)cc2)cc1	CCHF vOTU inh-1 30.6 | CCHF vOTU inh-2 inactive
O=C(O)CN1C(=O)/C(=C\c2cc(Br)ccc2OCc2ccc(F)cc2)SC1=S	CCHF vOTU inh-1 31 | CCHF vOTU inh-2 inactive
Cc1ccc(Cl)cc1-c1cc(C(=O)NCc2cc(C(F)(F)F)cc(C(F)(F)F)c2)[nH]n1	CCHF vOTU inh-1 33.0 | CCHF vOTU inh-2 inactive
COC(=O)[C@]1(Cc2ccccc2)N[C@H](CN(C)C(=O)Nc2ccccc2)[C@@H]2C(=O)N(Cc3ccccc3)C(=O)[C@@H]21	CCHF vOTU inh-1 37 | CCHF vOTU inh-2 inactive
O=c1[nH]c(=O)n(Cc2ccco2)c(O)c1C=NCc1cccs1	none
COc1cccc(NC(=O)CSc2nnnn2C(C)C)c1	none
c1ccc(-c2ccnc3ncnn23)nc1	none
Cc1nc2c(C#N)c[nH]n2c(=O)c1Cc1ccccc1	none
O=C(COC(=O)c1ccc([N+](=O)[O-])s1)Nc1ccc(F)cc1	CCHF vOTU inh-1 82.1 | CCHF vOTU inh-2 72.2
CCOC(=O)c1ccc(S(=O)(=O)NNC(=O)c2ccc3c(c2)nc(C)n3CC)cc1	none
CC(C)CCOP(=O)(c1ccc(N(C)C)cc1)C(O)c1ccc(Cl)cc1Cl (stereo not given)	CCHF vOTU inh-1 41.4 | CCHF vOTU inh-2 inactive
Cc1nn(-c2ccccc2)c(=S)n1-c1ccccc1	none
CC1(C(=O)Nc2ccccc2Cc2ccccc2)CCN1CCc1ccccc1 (stereo not given)	none
CCCCCCn1c(O)c(C=Nc2ccccc2N2CCOCC2)c(=O)[nH]c1=S	none
Cc1cc2oc(=O)c3c(c2cc1OC(=O)c1ccco1)CCCC3	none (no result: BH1578 lux ind)
CNC1=C(N(C(C)=O)c2ccc(Br)cc2)C(=O)c2ccccc2C1=O	CCHF vOTU inh-1 93 | CCHF vOTU inh-2 73
COc1cc([N+](=O)[O-])ccc1NC(=S)Nc1cccc(C(=O)O)c1	CCHF vOTU inh-1 31 | CCHF vOTU inh-2 inactive
CCCCN(CC)Cc1c(O)ccc2c3c(c(=O)oc12)CCC3	none (no result: FBA Mtb inh)
Oc1cccc2cnccc12	none
Cc1ccc(C(=O)N/N=C\c2ccc(-c3ccc([N+](=O)[O-])cc3)o2)cn1	none
COC(=O)c1cccc(-c2ccc(C(c3c(C)[nH][nH]c3=O)c3c(C)[nH][nH]c3=O)o2)c1	CCHF vOTU inh-1 57.4 | CCHF vOTU inh-2 inactive
O=C(COC(=O)c1ccc([N+](=O)[O-])s1)Nc1ccccc1	CCHF vOTU inh-1 61.3 | CCHF vOTU inh-2 74.7
COc1cc(/C=C(\C(=O)O)c2ccc(S(=O)(=O)N3CCCC3)s2)ccc1OCCC(C)C	CCHF vOTU inh-1 31.9 | CCHF vOTU inh-2 inactive
COCCCNc1c2c3c(cccc3[nH]c1=O)C(=O)c1ccccc1-2	CCHF vOTU inh-1 32 | CCHF vOTU inh-2 inactive
COc1ccc(C)cc1NC(=O)c1sc2ncn(CC(=O)N3CCCCC3)c(=O)c2c1C	none
O=C(O)/C=C/c1ccc([N+](=O)[O-])o1	none
CCN(CC(=O)Nc1ccccc1C(F)(F)F)CC(=O)c1[nH]c(C)c(C(C)=O)c1C	CCHF vOTU inh-1 38 | CCHF vOTU inh-2 inactive
Cc1cc(C)nc(OC(=O)c2ccc(Cl)cc2Cl)n1	CCHF vOTU inh-1 30.4 (no result: BH1578 lux ind, FBA Mtb inh, GDH-TPI inh) | CCHF vOTU inh-2 inactive
Cc1ccc(/C=C(\CCC(=O)O)c2nc3ccccc3s2)cc1[N+](=O)[O-]	CCHF vOTU inh-1 31.2, GDH-TPI inh 34.4 | CCHF vOTU inh-2 inactive
CCO/C=C1/C(=O)N(C)C(=O)c2cc(OC)ccc21	CCHF vOTU inh-1 78.3 | CCHF vOTU inh-2 77.3
CC1(C)Cc2cccc(Oc3ccc(S(=O)(=O)N4CCCCC4)cn3)c2O1	none
O=S(=O)(c1ccccc1)N1CCN(c2nnc(-c3ccccc3)c3ccccc23)CC1	none
CC(Nc1cccc2ccccc12)C(=O)N/N=C/c1ccccn1 (stereo not given)	CCHF vOTU inh-1 114.3 | CCHF vOTU inh-2 inactive
N#Cc1nc(COc2ccccc2)oc1N1CCN(Cc2ccccc2)CC1	none
COc1cc(/C=N/n2c(-c3ccccc3)n[nH]c2=S)cc(OC)c1O	none
Cc1c(C=O)c(=O)n(-c2ccccc2)n1-c1ccccc1	CCHF vOTU inh-1 32 | CCHF vOTU inh-2 inactive
COc1cc(NC(=O)C2CC(=O)NC3=C2C(=O)CCC3)c(OC)cc1Cl (stereo not given)	none
COc1ccc(Oc2coc3c(CN(C)C)c(O)ccc3c2=O)cc1	none
Cc1nnc(N/N=C/c2ccc(Br)cc2)n1N	CCHF vOTU inh-1 94.2 | CCHF vOTU inh-2 inactive
COc1ccccc1NC(=O)CN1CCN(c2ccc(Cl)cc2)CC1	none
CN(CC(=O)Nc1ccc(F)cc1)C(=O)C1CCN(S(=O)(=O)c2ccc3c(c2)OCCO3)CC1	CCHF vOTU inh-1 34 | CCHF vOTU inh-2 inactive
COC(=O)c1c(C)[nH]c(/C=N/Nc2ccccc2)c1C	none
O=C(Nc1sc2c(c1C(=O)O)CCCCC2)c1ccccc1F	CCHF vOTU inh-1 37 | CCHF vOTU inh-2 inactive
Cc1ccc(F)cc1-c1cc(C(=O)NCc2cc(C(F)(F)F)cc(C(F)(F)F)c2)[nH]n1	CCHF vOTU inh-1 30.2 | CCHF vOTU inh-2 inactive
S=c1[nH]nc(C2CCCCC2)n1/N=C/C=C/c1ccccc1	CCHF vOTU inh-1 32.2 | CCHF vOTU inh-2 inactive
Cc1ccc(OCCC(=O)OCC(=O)NCCNC(=O)COC(=O)CCOc2ccc(C)cc2)cc1	none
O=[N+]([O-])c1ccccc1-c1ccc(C(=S)N2CCCC2)o1	CCHF vOTU inh-1 30 | CCHF vOTU inh-2 39
CC(C)(C)C(=O)[C@@H]1[C@@H]2C(=O)N(C3CCCCC3)C(=O)[C@@H]2[C@H]2c3ccccc3C=CN12	CCHF vOTU inh-1 32.9 | CCHF vOTU inh-2 inactive
